Measured values reported in article PMC7819943, “Rice protein-binding microarrays: a tool to detect cis-acting elements near promoter regions in rice”.
In all, about 35,000 sequences were measured (“fluorescence intensity (a.u.)”: median about 10,000, highest 2% from about 52,000 on). This excerpt belongs to a sample that is enriched for the highest values.

molecular target: T1, OsWOX13 (Oryza sativa, UniProt Q5QMM3 1-267); assay: protein-binding microarray (RPBM); PBS, 2% BSA, 51.3 ng/ul salmon testes DNA, 50 uM zinc acetate, 200 nM TF, 25 C, 1 h; high values mean tight binding; conditions: protein: recombinant; tags: N-terminal polyhistidine and DsRed monomer fusion (pET32a); label: CyDye5-dUTP incorporated in the synthesized complementary strand; 3' TTTTT single-stranded linker to array surface; dsDNA, one strand shown
T1 sequence: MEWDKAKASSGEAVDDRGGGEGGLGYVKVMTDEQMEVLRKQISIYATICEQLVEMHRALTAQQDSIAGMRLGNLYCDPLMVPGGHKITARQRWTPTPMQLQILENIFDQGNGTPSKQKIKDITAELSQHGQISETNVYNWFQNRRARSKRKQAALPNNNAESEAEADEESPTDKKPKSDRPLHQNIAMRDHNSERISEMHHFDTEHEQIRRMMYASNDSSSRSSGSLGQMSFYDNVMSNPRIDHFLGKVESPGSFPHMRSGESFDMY
How it was run: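 Polyhistidine-tagged DsRed fusions of transcription factors, joined at the N-terminus, were expressed in E. coli BL21-CodonPlus and isolated on Ni–NTA. They were incubated at 200 nM for 1 h at 25 °C on a custom Agilent array, double-stranded and BSA-blocked, in PBS with 2% BSA, salmon testes DNA and 50 µM zinc acetate. The binding signal is per-feature fluorescence intensity (arbitrary units) read on an Axon 4000B scanner after washing.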

Row | Sequence | binding signal
1 | GTTGGTTAATTGCAATTTAATTGTTGTATTGTAAGAGTCTCGGAGTCACCTAGTGCAG | 56100 fluorescence intensity (a.u.)
2 | CTGTTTGATTTAGCTTAGGATTATTAGGTGTAAGCTGAAACGGAGTCACCTAGTGCAG | 3910 fluorescence intensity (a.u.)
3 | AAGATGAGGTGATAGACTGACTAGCACTGAGCTTGCCCGGCGGAGTCACCTAGTGCAG | 14400 fluorescence intensity (a.u.)
4 | CTCTCTCCTTGGCCTCTTCCTCCCTGGTCGGTAGCGCAGCCGGAGTCACCTAGTGCAG | 59600 fluorescence intensity (a.u.)
5 | TCTAATTATTTGATATTAGTTATTTTCCTTAACATTCGTGCGGAGTCACCTAGTGCAG | 49900 fluorescence intensity (a.u.)
6 | TTTGACCTTTGTTCTGATTGCTACAACGAGGGAAAGTTTACGGAGTCACCTAGTGCAG | 4690 fluorescence intensity (a.u.)
7 | GTGAAAATGATTGGTCTTTTGATTAACATATGCAGCTTATCGGAGTCACCTAGTGCAG | 53300 fluorescence intensity (a.u.)
8 | CTCTCTCTCTGATTAGTTAATTGAATACATTGTAAGGGCCCGGAGTCACCTAGTGCAG | 41200 fluorescence intensity (a.u.)
9 | TAAGTAATTATTTATTCTTTTCATATCATTTGATTCATTGCGGAGTCACCTAGTGCAG | 15400 fluorescence intensity (a.u.)
10 | AACCCAATAACGGTAACTGACAAAACGATGAAAACCAAACCGGAGTCACCTAGTGCAG | 4460 fluorescence intensity (a.u.)
11 | AAAATAACTAATTGCACAGATTGTGACTAATTTGCGAGACCGGAGTCACCTAGTGCAG | 34900 fluorescence intensity (a.u.)
12 | TTAATGACTATTTAGTTGACATGTAAGAAACAGGGGATTTCGGAGTCACCTAGTGCAG | 3450 fluorescence intensity (a.u.)
13 | CTCAAAAGTTTGGGTTGATCGATCATTTGCCTACCGAAACCGGAGTCACCTAGTGCAG | 65500 fluorescence intensity (a.u.)
14 | AGGACTACTATAATTGCAACTGAAATAAAACCTTGGCTTGCGGAGTCACCTAGTGCAG | 5450 fluorescence intensity (a.u.)
15 | TGCTTAATTAATTATGTGCTAATGAGGTCTTTCATTTTACCGGAGTCACCTAGTGCAG | 56100 fluorescence intensity (a.u.)
16 | GATGTGATTGGATTAATTTTCAAAAGTACTTTTATATGATCGGAGTCACCTAGTGCAG | 56300 fluorescence intensity (a.u.)
17 | CAACAGGATTGGAAGTGATCAGAGACAGGCAATGAAATCCCGGAGTCACCTAGTGCAG | 8460 fluorescence intensity (a.u.)
18 | CTGCTGCTTGATTATTTGGGTTCAACTGGCAAGAACTATGCGGAGTCACCTAGTGCAG | 8890 fluorescence intensity (a.u.)
19 | GAACTAATCACAAATTTCCACCATACAATGCCGCTGTACTCGGAGTCACCTAGTGCAG | 13300 fluorescence intensity (a.u.)
20 | GGGGATGGAAGGGTGATTGAGAGTAAGAATTGGAGGTGATCGGAGTCACCTAGTGCAG | 30000 fluorescence intensity (a.u.)
21 | AGAATGGTGATTAACTATTGGTGTTAATTAATTTGCTGCACGGAGTCACCTAGTGCAG | 31000 fluorescence intensity (a.u.)
22 | ATGATTGATCCATGAATCCCATTATCCATCATCCTCGAGTCGGAGTCACCTAGTGCAG | 63300 fluorescence intensity (a.u.)
23 | AATCAAATCATCTCATCAAAGTCCAATCCCGCTAGCTCCACGGAGTCACCTAGTGCAG | 9000 fluorescence intensity (a.u.)
24 | ATAATTATTATGTCTGGTAGGATAGGATTTAGATGGTAAGCGGAGTCACCTAGTGCAG | 5670 fluorescence intensity (a.u.)

Row | Sequence | binding signal
25 | CTTGGCTGAAACAAATCAATTAACATCACAAACAGGAGAACGGAGTCACCTAGTGCAG | 11300 fluorescence intensity (a.u.)
26 | ATAATTGATAATGAAGACCAAGGAAATGCTTCTTTGGTCCCGGAGTCACCTAGTGCAG | 54300 fluorescence intensity (a.u.)
27 | AATTGGCTTGGCTAATTAATTACTCCATTTGCGAACATGGCGGAGTCACCTAGTGCAG | 4010 fluorescence intensity (a.u.)
28 | TAACTAATTACCAAACAGATCGTACCCCACCATAAGAATCCGGAGTCACCTAGTGCAG | 29200 fluorescence intensity (a.u.)
29 | TACTAATTTTGAATTTAGAGCTATTAACCAATAAATTGTTCGGAGTCACCTAGTGCAG | 12200 fluorescence intensity (a.u.)
30 | GACTAATTAATAATTAGTTAATTGACTAATCAGGATAATTCGGAGTCACCTAGTGCAG | 46800 fluorescence intensity (a.u.)
31 | GTAATTAGCTAATCAATCTTTTCGGCTGTGCTTAATTAACCGGAGTCACCTAGTGCAG | 33500 fluorescence intensity (a.u.)
32 | CTTGTCAATCTACAGAGAGTCCACGAGTTAGTAGTATGTGCGGAGTCACCTAGTGCAG | 8690 fluorescence intensity (a.u.)
33 | AAATGATTTGATCTAAATTGATAAGTTACTGAGGAGTGCGCGGAGTCACCTAGTGCAG | 64800 fluorescence intensity (a.u.)
34 | TTTATCAAATTATCGTTTGTGTACTCTAGCTGGTCCTGGACGGAGTCACCTAGTGCAG | 3870 fluorescence intensity (a.u.)
35 | CATGTCTCAATAAATTGATCGTTGGCAAAATCGGTTAGTCCGGAGTCACCTAGTGCAG | 4980 fluorescence intensity (a.u.)
36 | GAGGGAGTACTAATTATTTAATTTGATGATTATAATACTTCGGAGTCACCTAGTGCAG | 17900 fluorescence intensity (a.u.)
37 | TAGATTGGCTATAGATGAATTGGAGCTAGTAGTTGGCTATCGGAGTCACCTAGTGCAG | 25400 fluorescence intensity (a.u.)
38 | CGAGCTTTAATCAATTAATCTGGAGTTTAGTGAATATATTCGGAGTCACCTAGTGCAG | 9200 fluorescence intensity (a.u.)
39 | TTGACTATTAAATTGGCTATAGATAAATTGGAGCTAGTAGCGGAGTCACCTAGTGCAG | 23600 fluorescence intensity (a.u.)
40 | ATTTGAATAATTAGGGAGTCTATGAACAGAAACATAGACCCGGAGTCACCTAGTGCAG | 6000 fluorescence intensity (a.u.)
41 | TTCGATCCTGACTGGAATTGGATGCCTAGTTTGCCTTGCCCGGAGTCACCTAGTGCAG | 4190 fluorescence intensity (a.u.)
42 | TATTAAATTGGCTATAGGTGATTTGGAGCTAATAGTTAGCCGGAGTCACCTAGTGCAG | 24000 fluorescence intensity (a.u.)
43 | CTTGATTAATCCGTACGTCTATCAACTCAGCCCGAAACGCCGGAGTCACCTAGTGCAG | 46200 fluorescence intensity (a.u.)
44 | CGTACCAGCTGATTGATGGTGTCACTCACCAAATGTTCTTCGGAGTCACCTAGTGCAG | 34300 fluorescence intensity (a.u.)
45 | ACTTGACAGCCCTAATTGATCTTATTACATGCAGAGGATCCGGAGTCACCTAGTGCAG | 56300 fluorescence intensity (a.u.)
46 | ATACCTTATTGAAATATGATTGTTCGACTGGTTACTGAATCGGAGTCACCTAGTGCAG | 19500 fluorescence intensity (a.u.)
47 | ATAATTATTTGTTTTCAGTCATGTATCTTCATCTTATACACGGAGTCACCTAGTGCAG | 6340 fluorescence intensity (a.u.)
